# From PubChem
# Rows were chosen to be rich in hits. Some 1.2% of all compounds tested hit in one or more screens of this group.
# RGS4-Gao reg: modulators of RGS4 binding to Galphao, primary screen, biochemical, multiplexed bead flow cytometry | actives lie on both sides | binding response (% of control), % at 10 µM | hit rate 0.33% among 220,000; in the data active = binding response below about 49% or above about 150%; inactive = in between;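 also: fluorescent Galphao activated with aluminum fluoride binding bead-coupled RGS4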
# Target sequence (P09471 whole entry, looked up): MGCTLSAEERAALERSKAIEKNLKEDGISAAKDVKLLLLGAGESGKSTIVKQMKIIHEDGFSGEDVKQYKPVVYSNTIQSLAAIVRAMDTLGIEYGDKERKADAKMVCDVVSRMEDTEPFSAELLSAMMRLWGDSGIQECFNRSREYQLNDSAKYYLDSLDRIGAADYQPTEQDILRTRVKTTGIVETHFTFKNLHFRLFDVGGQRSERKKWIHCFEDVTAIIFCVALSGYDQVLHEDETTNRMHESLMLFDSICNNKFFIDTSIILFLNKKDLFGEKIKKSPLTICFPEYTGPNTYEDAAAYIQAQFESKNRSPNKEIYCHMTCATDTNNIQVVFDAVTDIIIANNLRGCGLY
# RGS7-Gao: RGS7-Galphao binding modulators, primary screen, biochemical, multiplexed bead flow cytometry | hit rate 0.35% among 220,000 | Guanine nucleotide-binding protein G(o) subunit alpha (Homo sapiens), P09471 | binding response (% of control), % at 10 µM | actives lie on both sides; in the data active = binding response below about 49% or above about 150%; inconclusive = no clear call, values can overlap the other calls; inactive = in between;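 also: fluorescent Galphao held in activated GDP-AlF4 state binding bead-coupled RGS7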
# GSH fluor: compound fluorescence on glutathione beads, profiling panel, artefact control, biophysical, 488/530 nm, flow cytometry; GSH beads flow cytometry, compound fluorescence 488/530 nm; hits give high values; fluorescence (KMESF) at 10 µM; hit rate 0.25% among 190,000; AID 1776, 2009; in the data active = fluorescence above about 89;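 also: glutathione beads carrying GST-tagged Bcl family fusion proteins plus one bare bead set; values are compound well signal with DMSO vehicle wells as background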
# RGS8-Gao: RGS8-Galphao binding modulators, primary screen, biochemical, multiplexed bead flow cytometry; actives lie on both sides; response (percent of control binding), % at 10 µM; hit rate 0.34% among 220,000; AID 1423, 2008; in the data active = response below about 60% or above about 140%; inactive = in between;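 also: Galphao activated as the GDP aluminium fluoride complex binding bead-coupled RGS8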
# Avidin bead fluor: green autofluorescence of compounds with avidin beads – biophysical, 488/530 nm, flow cytometry, artefact control, profiling panel. compound fluorescence 488/530 nm; hits give high values. fluorescence (KMESF) at 10 µM. hit rate 0.38% among 220,000; in the data active = fluorescence above about 47
# RGS16-Gao: modulators of RGS16 binding to Galphao, primary screen, biochemical, human proteins, multiplexed bead flow cytometry; bead-based flow cytometry RGS16-Galphao binding, fluorescence; actives lie on both sides; binding response (% of control), % at 10 µM; hit rate 0.38% among 220,000;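 also: Galphao activated by GDP with aluminum fluoride before binding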
# RGS4-Gao HTS: modulators of RGS–Galpha-o binding, primary screen, biochemical, multiplexed beads, flow cytometry, RGS4/7/8/16/19. shares compounds with RGS16-Gao. multiplexed bead flow cytometry. RGS4–Galpha-o binding response, % at 10 µM. hit rate 99% among 1,600;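 also: fluorescently labeled Galpha-o bound to GDP with aluminium fluoride binding biotinylated RGS beads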
# Avidin counter: disruption of biotin probe capture by avidin, counter-screen for RGS protein interaction modulators, biochemical, flow cytometry, bead-based | shares compounds with RGS16-Gao | streptavidin beads, fluorescein-biotin binding | inhibition, % at 10 µM | 1,700 tested, under 10 active | AID 1783, 2009;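 active = inhibition above 50%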;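 also: median green fluorescence of gated singlet beads compared with DMSO control wells; 0% = DMSO wells and 100% = complete loss of bead fluorescence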
# RGS8-Gao single: RGS8-Galphao binding modulators, confirmation, biochemical, multiplexed bead flow cytometry, single concentration | binding response (% of control), % at 10 µM | hit rate 3% among 1,700 | AID 1836, 2009 | bead-based flow cytometry RGS8-Galphao binding, fluorescence; actives lie on both sides | shares compounds with RGS16-Gao; in the data active = binding response below about 72% or above about 130%; inactive = in between;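 also: Galphao activated as GDP AlF4 complex before binding bead RGS8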
# RGS7-Gao confirm: RGS7-Galphao binding modulators, confirmation, biochemical, multiplexed bead flow cytometry, single concentration; shares compounds with RGS16-Gao; bead-based flow cytometry RGS7-Galphao binding; actives lie on both sides; response (percent of control binding), % at 10 µM; hit rate 7.8% among 1,700; AID 1837, 2009; in the data active = response below about 75% or above about 130%; inactive = in between;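 also: fluorescent Galphao activated with GDP and aluminum fluoride binding bead-coupled RGS7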
# RGS16-Gao single: modulators of RGS16-Galphao protein binding, confirmation, biochemical, single concentration, multiplexed bead flow cytometry. AID 1838, 2009. shares compounds with RGS16-Gao. response (% of control binding), % at 10 µM. hit rate 4% among 1,700. bead-based flow cytometry; actives lie on both sides; in the data active = response below about 74% or above about 130%; inactive = in between;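 also: Galphao activated as the GDP aluminium fluoride complex binding bead-coupled RGS16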
# RGS4-Gao single: modulators of RGS4-Galphao protein binding, confirmation, biochemical, single concentration, multiplexed bead flow cytometry; shares compounds with RGS16-Gao; actives lie on both sides; binding response (% of control), % at 10 µM; hit rate 4% among 1,700; AID 1840, 2009; in the data active = binding response below about 74% or above about 130%; inactive = in between
# RGS19-Gao single: regulators of RGS19-Galphao binding, confirmation, biochemical, single point, multiplexed bead flow cytometry; shares compounds with RGS16-Gao; bead-based flow cytometry RGS19-Galphao binding; actives lie on both sides; response (percent of control binding), % at 10 µM; hit rate 5% among 1,700; AID 1841, 2009; in the data active = response below about 50% or above about 160%; inactive = in between;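 also: 100% = no compound control and 0% = blank background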
# Target sequence (P09471 whole entry, looked up): as above
# Target sequence (P49795 whole entry, looked up): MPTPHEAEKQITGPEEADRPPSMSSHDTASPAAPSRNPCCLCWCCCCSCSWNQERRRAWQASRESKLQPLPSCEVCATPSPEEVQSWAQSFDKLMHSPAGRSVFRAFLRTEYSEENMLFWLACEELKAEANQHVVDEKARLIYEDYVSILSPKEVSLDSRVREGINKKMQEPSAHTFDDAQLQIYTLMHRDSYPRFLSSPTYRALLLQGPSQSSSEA
# An asterisk follows results filed as active; ? = inconclusive; . = not tested or not shown; [ ] = another dose, or the depositor's remark. Unless noted, no rule for the calls is given here.
SMILES,RGS4-Gao reg,RGS7-Gao,GSH fluor,RGS8-Gao,Avidin bead fluor,RGS16-Gao,Avidin counter,RGS8-Gao single,RGS7-Gao confirm,RGS16-Gao single,RGS4-Gao single,RGS19-Gao single,others
COc1cccc(C2c3c(oc4cc(C)c(C)cc4c3=O)C(=O)N2CCCN(C)C)c1 (stereo unspecified),122.2,263.2*[activator],12,96.0,117*,106.1,.,.,.,.,.,.,RGS4-Gao HTS=122.2*
O=C(/C=C/c1cccc(F)c1)N1CCN(c2ncccn2)CC1,102.4,102.5,21,104.7,25,101.7,.,.,.,.,.,.,
Cc1ccc(C(=O)COC(=O)c2cc(Cl)nc3ccccc23)cc1C,129.9,117.6,55,157.6*[activator],5,805.5,.,.,.,.,.,.,RGS4-Gao HTS=129.9*
O=C1Nc2ccccc2N(O)N1c1ccc(S(=O)(=O)N2CCCCCC2)cc1,106.5,100.0,6,104.0,2,105.8,.,.,.,.,.,.,
O=C(CSc1nc2ccccc2c(=O)n1-c1ccccc1)NCc1ccc2c(c1)OCO2,102.2,103.5,12,97.4,22,98.8,.,.,.,.,.,.,
CS(=O)(=O)N(CCc1ccccc1)CC(=O)NCc1ccc2c(c1)OCO2,11.1*,12.8*,42,13.6*,0,3.7*,-0.2,92.9,88.3,89.6,89.8,90.2,
O=C1c2ccccc2C(=O)c2cc(NC(=O)C3CC3)ccc21,101.1,97.5,15,102.0,6,89.7,.,.,.,.,.,.,
COc1ccc(C)c2sc(NC(=O)C3=COCCO3)nc12,132.4,312.9*[activator],25,84.2,175*,108.8,.,.,.,.,.,.,RGS4-Gao HTS=132.4*
COc1ccc(CCNC(=O)COC(=O)C23CC4CC(CC(Br)(C4)C2)C3)cc1,90.9,86.8,7,75.9,8,13.5*,0.9,103.8,104.0,107.5,104.3,101.8,RGS4-Gao HTS=90.9*
O=C(CC1SC(=Nc2ccc(OC(F)F)cc2)N(CCC2=CCCCC2)C1=O)Nc1ccccc1F (stereo unspecified),89.1,88.5,3,77.4,7,24.8*,-0.4,104.5,99.5,108.4,102.9,103.7,RGS4-Gao HTS=89.1*
CCOC(=O)C1CSC(CC(=O)Nc2ccc(OC(F)(F)F)cc2)C(=O)N1 (stereo unspecified),101.8,?,.,103.1,5,103.8,.,.,.,.,.,.,
COc1ccc(C2C(C(=O)NCc3ccco3)c3ccccc3C(=O)N2C)cc1 (stereo unspecified),98.3,96.5,10,100.0,11,98.0,.,.,.,.,.,.,
O=c1c2ccccc2sn1-c1cc(S(=O)(=O)N2CCOCC2)ccc1N1CCCC1,85.8,100.0,24,40.9*,-1,-21.1*,-1.3,37.6*,89.8,10.5*,78.3,4.4*,RGS4-Gao HTS=85.8*
O=C(COC(=O)c1ccco1)NCc1ccc2c(c1)OCO2,34.3*,?,.,41.3*,2,30.3,-0.2,112.1,114.9,109.6,112.0,98.2,
Oc1ccc(-c2n[nH]c(=S)n2-c2ccc3c(c2)OCCO3)c(O)c1,99.4,92.8,10,72.3,7,15.4*,-0.3,89.5,106.9,93.8,99.5,79.0,RGS4-Gao HTS=99.4*
NS(=O)(=O)c1cccc(NC(=O)COC(=O)Cc2ccc(Cl)cc2)c1,94.6,96.2,12,90.6,14,58.5,.,.,.,.,.,.,
O=C(CCl)Nc1cc(S(=O)(=O)N2CCOCC2)ccc1N1CCOCC1,96.0,?,12,95.5,11,95.8,.,.,.,.,.,.,
CCOC(=O)/C(=N/Nc1ccc(C)cc1)S(=O)(=O)c1ccc(Cl)cc1,105.2,102.3,13,101.0,15,109.2,.,.,.,.,.,.,
CSc1ncccc1C(=O)NC(C)C1CC2CCC1C2 (stereo unspecified),99.2,99.5,17,107.7,11,113.8,.,.,.,.,.,.,
Cc1cc(C)c(NS(=O)(=O)c2ccc(NC(=O)/C=C/C(=O)O)cc2)c(C)c1,9.7*,-0.2*,9,12.0*,-3,1.1*,0.9,98.4,97.4,97.7,99.3,108.8,
OCCN1CCN(CC(O)C(F)(F)F)CC1 (stereo unspecified),88.2,86.5,12,94.8,6,88.4,.,.,.,.,.,.,
CC[C@H](C)[C@H](NC(N)=O)C(=O)NCCc1ccc(OC)c(OC)c1,91.5,?,13,93.5,11,92.0,.,.,.,.,.,.,
CCCCC(CCC(=O)O)(C(=O)OCC)c1csc(Nc2ccc(C)cc2)n1 (stereo unspecified),1.7*,-15.9*,13,11.8*,0,10.0*,3.0,94.3,91.7,91.6,90.6,74.9,
Cc1cc(S(=O)(=O)N2CCN(c3ccccc3C)CC2)ccc1F,101.8,102.4,23,104.1,5,105.9,.,.,.,.,.,.,
Cc1cc(C)cc(NS(=O)(=O)c2ccc(NC(=O)C3CCCCC3C(=O)O)cc2)c1 (stereo unspecified),102.1,100.4,5,99.6,11,102.5,.,.,.,.,.,.,
O=C(O)c1cc(S(=O)(=O)N2CCOCC2)ccc1N1CCOCC1,99.2,100.6,17,101.0,10,98.5,.,.,.,.,.,.,
CC(/C=N/n1c(-c2ccc(C)cc2)n[nH]c1=S)=C\c1ccco1,96.2,105.1,17,99.5,11,104.9,.,.,.,.,.,.,
